# Data from the supplement of paper PMC8728848.
# Many of the other results were omitted from the sample, so the strongest signals are more common in it than they were.
# How the values were obtained:
# Assay in all cases: glycan array binding signal (z-score within array); higher = stronger binding
# Settings in all cases: glycan notation: IUPAC condensed, linker removed
# [1] = target: Fuc(a1-2)Gal
# Method in brief: (§1)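 Arrays were curated from the Consortium for Functional Glycomics database, 3228 in total, and kept only where the protein sequence was available. Binding is expressed as a within-array Z-score. This score was averaged across arrays of the same protein sequence at different concentrations or buffers and across linkers, and negative values can be read as non-binding.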
# [2] = target: Fuc(a1-2)Gal(b1-3)GlcNAc
# Method in brief: as §1
# [3] = target: Fuc(a1-2)Gal(b1-3)GlcNAc(b1-3)[Gal(b1-4)GlcNAc(b1-6)]Gal(b1-4)Glc
# Method in brief: as §1
# [4] = target: Fuc(a1-2)Gal(b1-3)[Fuc(a1-4)]GlcNAc
# Method in brief: as §1
# [5] = target: Fuc(a1-2)Gal(b1-4)Fuc(a1-3)]GlcNAc(b1-2)Man(a1-3)[Fuc(a1-2)Gal(b1-4)[Fuc(a1-3)]GlcNAc(b1-2)Man(a1-6)]Man(b1-4)GlcNAc(b1-4)GlcNAc
# Method in brief: as §1
# [6] = target: Fuc(a1-2)Gal(b1-4)GlcNAc6S
# Method in brief: as §1
# [7] = target: Fuc(a1-2)[Gal(a1-3)]Gal(b1-4)GlcNAc(b1-6)GalNAc
# Method in brief: as §1
# [8] = target: Fuc(a1-2)[GalNAc(a1-3)]Gal(b1-3)GalNAc(b1-3)Gal(a1-4)Gal(b1-4)Glc
# Method in brief: as §1
# [9] = target: Fuc(a1-2)[GalNAc(a1-3)]Gal(b1-3)GlcNAc(b1-6)GalNAc
# Method in brief: as §1
# [10] = target: Gal(a1-3)[Gal(a1-4)]Gal(b1-4)GlcNAc
# Method in brief: as §1
# [11] = target: Gal(b1-3)GlcNAc(a1-3)Gal(b1-4)GlcNAc
# Method in brief: as §1
# [12] = target: Gal(b1-3)GlcNAc(b1-2)Man
# Method in brief: as §1
# [13] = target: Gal(b1-3)[Fuc(a1-4)]GlcNAc(b1-2)Man
# Method in brief: as §1
# [14] = target: Gal(b1-3)[Fuc(a1-4)]GlcNAc(b1-3)Gal(b1-3)[Fuc(a1-4)]GlcNAc
# Method in brief: as §1
# [15] = target: Gal(b1-3)[Neu5Ac(b2-6)]GalNAc
# Method in brief: as §1
# [16] = target: Gal(b1-4)GlcNAc
# Method in brief: as §1
# [17] = target: Gal(b1-4)GlcNAc(b1-2)[Gal(b1-4)GlcNAc(b1-4)]Man(a1-3)[GlcNAc(b1-4)][Gal(b1-4)GlcNAc(b1-2)Man(a1-6)]Man(b1-4)GlcNAc(b1-4)GlcNAc
# Method in brief: as §1
# [18] = target: Gal(b1-4)GlcNAc(b1-3)Gal(b1-4)GlcNAc(b1-2)Man(a1-3)[Gal(b1-4)GlcNAc(b1-3)Gal(b1-4)GlcNAc(b1-2)Man(a1-6)]Man(b1-4)GlcNAc(b1-4)GlcNAc
# Method in brief: as §1
# [19] = target: Gal(b1-4)GlcNAc(b1-3)Gal(b1-4)GlcNAc(b1-3)Gal(b1-4)GlcNAc(b1-2)Man(a1-3)[Gal(b1-4)GlcNAc(b1-3)Gal(b1-4)GlcNAc(b1-3)Gal(b1-4)GlcNAc(b1-2)Man(a1-6)]Man(b1-4)GlcNAc(b1-4)GlcNAc
# Method in brief: as §1
# [20] = target: GalNAc(b1-4)GlcNAc(b1-2)Man
# Method in brief: as §1
# [21] = target: Glc(a1-6)Glc(a1-6)Glc
# Method in brief: as §1
# [22] = target: GlcNAc(a1-4)Gal(b1-4)GalNAc
# Method in brief: as §1
# [23] = target: GlcNAc(a1-4)Gal(b1-4)GlcNAc(b1-3)Gal(b1-4)GlcNAc
# Method in brief: as §1
# [24] = target: GlcNAc(a1-6)Gal(b1-4)GlcNAc
# Method in brief: as §1
# [25] = target: GlcNAc(b1-3)Gal(b1-4)GlcNAc(b1-3)Gal(b1-4)GlcNAc(b1-2)Man(a1-3)[GlcNAc(b1-3)Gal(b1-4)GlcNAc(b1-3)Gal(b1-4)GlcNAc(b1-2)Man(a1-6)]Man(b1-4)GlcNAc(b1-4)GlcNAc
# Method in brief: as §1
# [26] = target: GlcNAc(b1-3)Gal(b1-4)GlcNAc(b1-3)Gal(b1-4)GlcNAc(b1-2)[GlcNAc(b1-3)Gal(b1-4)GlcNAc(b1-3)Gal(b1-4)GlcNAc(b1-6)]Man(a1-6)[GlcNAc(b1-3)Gal(b1-4)GlcNAc(b1-3)Gal(b1-4)GlcNAc(b1-2)Man(a1-3)]Man(b1-4)GlcNAc(b1-4)[Fuc(a1-6)]GlcNAc
# Method in brief: as §1
# [27] = target: GlcNAc(b1-3)Gal(b1-4)GlcNAc(b1-3)Gal(b1-4)GlcNAc(b1-3)Gal(b1-4)GlcNAc(b1-2)[GlcNAc(b1-3)Gal(b1-4)GlcNAc(b1-3)Gal(b1-4)GlcNAc(b1-3)Gal(b1-4)GlcNAc(b1-6)]Man(a1-6)[GlcNAc(b1-3)Gal(b1-4)GlcNAc(b1-3)Gal(b1-4)GlcNAc(b1-3)Gal(b1-4)GlcNAc(b1-2)Man(a1-3)]Man(b1-4)GlcNAc(b1-4)[Fuc(a1-6)]GlcNAc
# Method in brief: as §1
# [28] = target: GlcNAc(b1-4)GlcNAc(b1-4)GlcNAc
# Method in brief: as §1
# [29] = target: GlcNAc6S(b1-3)Gal(b1-4)GlcNAc
# Method in brief: as §1
# [30] = target: Man(a1-2)Man(a1-2)Man(a1-6)[Man(a1-3)]Man
# Method in brief: as §1
binder,measurement,setting,value
Als3-N (Candida albicans) (protein) KTITGVFNSFNSLTWSNAATYNYKGPGTPTWNAVLGWSLDGTSASPGDTFTLNMPCVFKFTTSQTSVDLTAHGVKYATCQFQAGEEFMTFSTLTCTVSNTLTPSIKALGTVTLPLAFNVGGTGSSVDLEDSKCFTAGTNTVTFNDGGKKISINVDFERSNVDPKGYLTDSRVIPSLNKVSTLFVAPQCANGYTSGTMGFANTYGDVQIDCSNIHVGITKGLNDWNYPVSSESFSYTKTCSSNGIFITYKNVPAGYRPFVDAYISATDVNSYTLSYANEYTCAGGYWQRAPFTLRWTGYRNSDAGSNGIVIVATTRTVTDSTTAVTTLPFDPNRDKTKTIEILKPIPTTTITTSYVGVTTSYLTKTAPIGETATVIVDIPYHTTTTVTSKWTGTITSTTTHTNPTDSIDTVIVQVP,glycan array binding signal (z-score),[1],-0.276
same,glycan array binding signal (z-score),[2],-0.288
same,glycan array binding signal (z-score),[3],-0.291
same,glycan array binding signal (z-score),[4],-0.271
same,glycan array binding signal (z-score),[5],2.75
same,glycan array binding signal (z-score),[6],-0.257
same,glycan array binding signal (z-score),[7],-0.082
same,glycan array binding signal (z-score),[8],-0.14
same,glycan array binding signal (z-score),[9],-0.223
same,glycan array binding signal (z-score),[10],-0.221
same,glycan array binding signal (z-score),[11],2.03
same,glycan array binding signal (z-score),[12],0.065
same,glycan array binding signal (z-score),[13],0.115
same,glycan array binding signal (z-score),[14],2.42
same,glycan array binding signal (z-score),[15],0.915
same,glycan array binding signal (z-score),[16],-0.168
same,glycan array binding signal (z-score),[17],-0.288
same,glycan array binding signal (z-score),[18],8.26
same,glycan array binding signal (z-score),[19],3.26
same,glycan array binding signal (z-score),[20],0.231
same,glycan array binding signal (z-score),[21],-0.244
same,glycan array binding signal (z-score),[22],-0.081
same,glycan array binding signal (z-score),[23],-0.232
same,glycan array binding signal (z-score),[24],-0.233
same,glycan array binding signal (z-score),[25],3.11
same,glycan array binding signal (z-score),[26],2.36
same,glycan array binding signal (z-score),[27],3.08
same,glycan array binding signal (z-score),[28],-0.099
same,glycan array binding signal (z-score),[29],-0.1
same,glycan array binding signal (z-score),[30],-0.257
